Measured values taken from PubChem BioAssay (NCI).
This is part of a sample that, as a whole, favours compounds with a hit. Of some 79,000 tested, about 15% had one in any assay. The source made the active and inactive calls. No stated cut-off is given here; in the data, active means growth inhibition above about 70%; inactive means the rest.

Assay: NCI Yeast Anticancer Drug Screen. Data for the cln2 rad14 strain (AID 165);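 further: 0% = growth equal to vehicle treated cultures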
Details: S. cerevisiae cln2 rad14 strain, at 5.0 µM (retest, dose inferred, filed as 0.5), stronger effect = higher value
In short: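 Yeast carrying cln2 and rad14 alterations (cell cycle control and DNA damage repair) were exposed to compounds. Growth inhibition was measured against vehicle-treated controls.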

Row | SMILES | growth inhibition
1 | CC(=O)OC(OC(C)=O)c1ccc2ccc3cccc4ccc1c2c34 | 3% (inactive)
2 | C[N+]1=C(/C=C\c2ccc(O)c3ccccc23)C(C)(C)c2ccccc21 | -4% (inactive)
3 | CCCCC(O)CCCC | 3% (inactive)
4 | Nc1ccc(O)c2ccccc12 | -10% (inactive)
5 | O=C1CCC(Cc2ccc(C(F)(F)F)cc2)C(=O)N1 (centres undefined) | -3% (inactive)
6 | CCCCCCCC[N+](C)(C)Cc1ccc(C[N+](C)(C)CCCCCCCC)cc1 | 0% (inactive)
7 | CC(C)(N)COB(c1ccccc1)c1ccccc1 | 0% (inactive)
8 | CCCCC(Oc1cc(C(C)(C)C)c(O)c(C(C)(C)C)c1)C(=O)O (centres undefined) | 49% (inactive)
9 | CCCCCCCCN(CCCCCCCC)Cc1ccc(Br)cc1 | 97% (active)
10 | CCc1cc2c(c3c1C(=O)CC3)C(C)(C)CCC2 | 2% (inactive)
11 | FC(F)(F)c1ccc(Cl)c(NC(=S)SC2CCCCC2)c1 | -30% (inactive)
12 | NC(N)=Nc1ccc(Cc2ccc(N=C(N)N)cc2)cc1 | 3% (inactive)
13 | Nc1ccc(-c2cccc(-c3ccccc3)c2)cc1 | -40% (inactive)
14 | COc1cc(CSc2ccc(O)cc2)cc(OC)c1OC | -18% (inactive)
15 | CC(C)N(CC(=O)c1ccc2cc(Cl)c3ccccc3c2c1)C(C)C | 8% (inactive)
16 | Cc1c(N2CCCC2)cc2c(c1NC(=O)c1ccccc1Cl)C(C)(C)CC2(C)C | 0% (inactive)

Row | SMILES | growth inhibition
17 | CNc1ccc([N+](=O)[O-])cc1 | 2% (inactive)
18 | CC(C)(C)OC(=O)c1ccc(NCC2=C(Br)C(=O)C=CC2=O)cc1 | 5% (inactive)
19 | CCN(CC)CCNc1ccc(C)c2oc3ccc(O)cc3c(=O)c12 | 1% (inactive)
20 | CCS(=O)(=O)c1ccc(NC(=O)OC2CCCCCCC2)cc1 | -50% (inactive)
21 | Cc1cc2c(c3c1C(=O)CC3)C(C)(C)CC2(C)C | -2% (inactive)
22 | O=C(O)/C=C\c1cc2ccccc2c2ccccc12 | 11% (inactive)
23 | CC[N+](C)(CC)CCC[n+]1c(-c2ccccc2)c2cc(N)ccc2c2ccc(N)cc21 | -3% (inactive)
24 | Cn1nc2c(c(Cl)c1=O)Nc1ccccc1O2 | -8% (inactive)
25 | COC(=O)CSc1nc2[nH]c(SC)c(C(N)=O)c2c(=O)n1-c1ccccc1 | -5% (inactive)
26 | O=S(=O)(Nc1ccc(Cl)cc1)c1ccccc1 | -9% (inactive)
27 | COc1ccc(C(=O)Nc2ccc(Cl)cc2)cc1 | -7% (inactive)
28 | C=CCOC(=O)CCC(=O)N(CC)CC | -7% (inactive)
29 | N#CCC(=O)N/N=C(/CC1(O)C(=O)Nc2c(Cl)cc(Cl)cc21)c1ccccc1 (centres undefined) | -7% (inactive)
30 | CCCCOC(=O)c1cnc[nH]c1=O | 4% (inactive)
31 | N#Cc1ccccc1[N+](=O)[O-] | -1% (inactive)
32 | CCCCOC(=O)c1ccc(O)c(OC)c1 | -5% (inactive)

Same assay, conditions: S. cerevisiae cln2 rad14 strain, at 50.0 µM (retest, dose inferred, filed as 5.0), stronger effect = higher value

Row | SMILES | growth inhibition
33 | CC(=O)OC(OC(C)=O)c1ccc2ccc3cccc4ccc1c2c34 | 78% (active)
34 | C[N+]1=C(/C=C\c2ccc(O)c3ccccc23)C(C)(C)c2ccccc21 | 83% (active)
35 | CCCCC(O)CCCC | 13% (inactive)
36 | Nc1ccc(O)c2ccccc12 | 8% (inactive)
37 | O=C1CCC(Cc2ccc(C(F)(F)F)cc2)C(=O)N1 (centres undefined) | 5% (inactive)
38 | CCCCCCCC[N+](C)(C)Cc1ccc(C[N+](C)(C)CCCCCCCC)cc1 | 18% (inactive)
39 | CC(C)(N)COB(c1ccccc1)c1ccccc1 | 99% (active)
40 | CCCCC(Oc1cc(C(C)(C)C)c(O)c(C(C)(C)C)c1)C(=O)O (centres undefined) | 95% (active)
41 | CCCCCCCCN(CCCCCCCC)Cc1ccc(Br)cc1 | 99% (active)
42 | CCc1cc2c(c3c1C(=O)CC3)C(C)(C)CCC2 | 97% (active)
43 | FC(F)(F)c1ccc(Cl)c(NC(=S)SC2CCCCC2)c1 | 88% (active)
44 | NC(N)=Nc1ccc(Cc2ccc(N=C(N)N)cc2)cc1 | 2% (inactive)
45 | Nc1ccc(-c2cccc(-c3ccccc3)c2)cc1 | 96% (active)
46 | COc1cc(CSc2ccc(O)cc2)cc(OC)c1OC | 4% (inactive)
47 | CC(C)N(CC(=O)c1ccc2cc(Cl)c3ccccc3c2c1)C(C)C | 98% (active)
48 | Cc1c(N2CCCC2)cc2c(c1NC(=O)c1ccccc1Cl)C(C)(C)CC2(C)C | 91% (active)

Row | SMILES | growth inhibition
49 | CNc1ccc([N+](=O)[O-])cc1 | 1% (inactive)
50 | CC(C)(C)OC(=O)c1ccc(NCC2=C(Br)C(=O)C=CC2=O)cc1 | 94% (active)
51 | CCN(CC)CCNc1ccc(C)c2oc3ccc(O)cc3c(=O)c12 | 22% (inactive)
52 | CCS(=O)(=O)c1ccc(NC(=O)OC2CCCCCCC2)cc1 | 88% (active)
53 | Cc1cc2c(c3c1C(=O)CC3)C(C)(C)CC2(C)C | 78% (active)
54 | O=C(O)/C=C\c1cc2ccccc2c2ccccc12 | 99% (active)
55 | CC[N+](C)(CC)CCC[n+]1c(-c2ccccc2)c2cc(N)ccc2c2ccc(N)cc21 | 19% (inactive)
56 | Cn1nc2c(c(Cl)c1=O)Nc1ccccc1O2 | -9% (inactive)
57 | COC(=O)CSc1nc2[nH]c(SC)c(C(N)=O)c2c(=O)n1-c1ccccc1 | 3% (inactive)
58 | O=S(=O)(Nc1ccc(Cl)cc1)c1ccccc1 | 81% (active)
59 | COc1ccc(C(=O)Nc2ccc(Cl)cc2)cc1 | 5% (inactive)
60 | C=CCOC(=O)CCC(=O)N(CC)CC | 0% (inactive)
61 | N#CCC(=O)N/N=C(/CC1(O)C(=O)Nc2c(Cl)cc(Cl)cc21)c1ccccc1 (centres undefined) | 23% (inactive)
62 | CCCCOC(=O)c1cnc[nH]c1=O | 3% (inactive)
63 | N#Cc1ccccc1[N+](=O)[O-] | 25% (inactive)
64 | CCCCOC(=O)c1ccc(O)c(OC)c1 | 2% (inactive)
